Only some compounds are listed: those with a hit (about 7.4% of all), similar ones and a draw of the others.
FLuc modulator: qHTS profiling assay for firefly luciferase inhibitor/activator using purifed enzyme and Km concentrations of substrates (counterscreen for miR-21 project); Luciferin 4-monooxygenase (Photinus pyralis), P08659; purified FLuc, Km substrates, luminescence inhibition; Potency, µM (highest dose often 57.5 µM), actives largely listed as inhibitors; hit rate 6.9% among 360,000; AID 588342, 2011; note: nearly all actives have a fitted effect of over 55% in size
Target sequence (P08659 whole entry, looked up): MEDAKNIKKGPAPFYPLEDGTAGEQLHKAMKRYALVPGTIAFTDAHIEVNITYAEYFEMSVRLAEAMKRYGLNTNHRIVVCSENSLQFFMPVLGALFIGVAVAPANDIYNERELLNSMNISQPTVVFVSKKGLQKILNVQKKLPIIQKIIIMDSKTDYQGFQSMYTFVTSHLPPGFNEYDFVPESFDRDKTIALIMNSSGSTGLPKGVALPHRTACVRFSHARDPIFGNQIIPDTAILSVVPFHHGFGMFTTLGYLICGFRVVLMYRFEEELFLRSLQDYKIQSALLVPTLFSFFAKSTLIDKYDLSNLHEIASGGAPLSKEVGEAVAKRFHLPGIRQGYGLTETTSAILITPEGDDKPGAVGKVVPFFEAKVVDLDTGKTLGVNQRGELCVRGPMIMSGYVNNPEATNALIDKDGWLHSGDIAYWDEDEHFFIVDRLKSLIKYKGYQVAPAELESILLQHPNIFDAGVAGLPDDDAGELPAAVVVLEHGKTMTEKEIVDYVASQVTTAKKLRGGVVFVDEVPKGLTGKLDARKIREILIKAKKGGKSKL
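Purified P. pyralis luciferase (10nM final) with 10uM D-luciferin and 10uM ATP (Km levels) in 50mM Tris acetate pH 7.5, 10mM Mg acetate, 0.01% Tween-20, 0.05% BSA; qHTS 6-point titration, ~60 µM downward; luminescence read.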
ELG1 genotoxic: qHTS screen for small molecules that induce genotoxicity in human embryonic kidney (HEK293T) cells expressing luciferase-tagged ELG1. HEK293T ELG1-luciferase reporter, luminescence, 16 h. Potency, µM (series often up to 46 µM), most hits filed as activators. hit rate 1.3% among 330,000. AID 504466, 2011; note: nearly all actives have a fitted effect of over 60% in size
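Reporter readout depends on ELG1 protein level, which increases with genetic stress. After 16 hr compound exposure at 37 °C, luciferase activity was quantified using ONE-Glo.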
Rab9 promoter act: qHTS Assay for Rab9 Promoter Activators; Huh7 Rab9 promoter-luciferase reporter, luminescence, 24 h; Potency, µM (series often up to 9.22 µM), usual class: activators; hit rate 2.8% among 320,000; AID 485297, 2010; note: nearly all actives have a fitted effect of over 60% in size
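Luciferase signal after 10 min detection reagent at ambient indicates Rab9 promoter upregulation; stably transfected Huh7 cells were treated 24 h with compound in DMSO at 37 °C, 5% CO2.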
p53 reactivation: qHTS assay for re-activators of p53 using a Luc reporter; hit rate 0.063% among 320,000; H1299 p53-A138V BP100-luciferase reporter, luminescence, 24 h; Potency, µM (top dose mostly 92.2 µM), usual class: activators; AID 504706, 2011; note: nearly all actives have a fitted effect of over 45% in size
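H1299 (p53-null), stable ts p53-A138V + BP100-Luc; 1000 cells/well, Opti-MEM/10% FBS; cpd 4 pt, 1:5; 24 h, 37 deg C, 5% CO2; detection reagent 10 min RT; luminescence.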
NPC1 prom act: qHTS Assay for NPC1 Promoter Activators; Huh7 NPC1 promoter luciferase reporter, 24 h; Potency, µM (top dose mostly 9.22 µM), usual class: activators; hit rate 2.4% among 320,000; note: nearly all actives have a fitted effect of over 60% in size
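Stable NPC1-promoter luciferase Huh7 line; cpd (DMSO) 24 h, 37 °C, 5% CO2; Amplite luciferase reagent 10 min RT; luminescence readout. qHTS format.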
SMN2 splice enh: qHTS Assay for Enhancers of SMN2 Splice Variant Expression | Potency, µM (series often up to 46.1 µM), most hits filed as activators | hit rate 2.8% among 210,000 | HEK293 SMN2-luciferase splicing reporter, luminescence, 30-36 h; note: nearly all actives have a fitted effect of over 55% in size
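HEK293 cells carry an SMN2 minigene-luciferase reporter in which exon 7 inclusion puts luciferase in frame. Cells were seeded at 2000 cells/well, attached for 10-12 hours, then exposed to compounds for 30-36 hours at 37C before ONE-Glo luminescence.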
A number is an active result. Calls come from the whole dose curve; as a rule, active = well fitted curve in the direction sought with a large enough effect; inconclusive = small, poorly fitted or top-dose-only effect, or another doubt; inactive = no such curve, though single readings can be large; an effect the other way counts as inactive or inconclusive.

Results for O=C(N/N=C/c1ccc2c(c1)OCO2)c1ccccn1 ?
FLuc modulator: 2.1µM; ELG1 genotoxic: inconclusive; Rab9 promoter act: 0.4µM; p53 reactivation: inactive; NPC1 prom act: 0.32µM; SMN2 splice enh: 3.5µM

How did COc1ccc(OC)c(/C=N/NC(=O)c2[nH]nc3c2CCc2ccccc2-3)c1 do in these assays?
FLuc modulator: inactive; ELG1 genotoxic: inactive; Rab9 promoter act: inactive; p53 reactivation: inactive; NPC1 prom act: inactive; SMN2 splice enh: inactive

Results for COc1cccc(CNC(=O)Cn2c(=O)nc(-c3ccccc3F)c3cc(Cl)ccc32)c1 ?
FLuc modulator: inactive

Results for Cc1[nH]n(C(N)=S)c(=O)c1N=Nc1ccc2ccccc2c1 ?
FLuc modulator: 3.01µM; ELG1 genotoxic: 18.3µM; Rab9 promoter act: 3.98µM; p53 reactivation: inactive; NPC1 prom act: 3.16µM; SMN2 splice enh: 22.4µM

Results for CC(C)Cc1nnc(NC(=O)C2CCN(C(=O)c3ccc(F)cc3)CC2)s1 ?
FLuc modulator: inactive; ELG1 genotoxic: inactive; Rab9 promoter act: inactive; p53 reactivation: inactive; NPC1 prom act: inactive

How did CCOC(=O)COc1c(-c2ccc(OC)cc2)oc2ccccc2c1=O do in these assays?
FLuc modulator: inactive; ELG1 genotoxic: inactive; Rab9 promoter act: inactive; p53 reactivation: inactive; NPC1 prom act: inactive; SMN2 splice enh: inactive

Results for COc1cccc(NC(=O)c2ccc3nsnc3c2)c1 ?
FLuc modulator: 12µM; ELG1 genotoxic: inconclusive; Rab9 promoter act: inconclusive; p53 reactivation: inactive; NPC1 prom act: inconclusive

How did Oc1ccccc1C1=NN(c2ccccc2)C(c2ccc(F)cc2)C1 (stereo not given) do in these assays?
FLuc modulator: inactive; ELG1 genotoxic: inactive; Rab9 promoter act: inactive; p53 reactivation: inactive; NPC1 prom act: inactive

What do the screens show for `COc1cccc([C@@H]2Oc3ccc(OC)cc3C(=O)[C@H]2OC(=O)NS(=O)(=O)c2ccc(C)cc2)c1`?
SMN2 splice enh: 11µM

What do the screens show for `Cc1ccc2nc(-c3ccccc3)cc(C(=O)N(C)CC(=O)Nc3ccccc3Br)c2c1`?
FLuc modulator: 17µM; ELG1 genotoxic: inactive; Rab9 promoter act: inactive; p53 reactivation: inactive; NPC1 prom act: inactive

Results for Cc1ccccc1C(N)c1ccncc1 (stereo not given) ?
FLuc modulator: inactive; ELG1 genotoxic: inactive; Rab9 promoter act: inactive; NPC1 prom act: inactive

What do the screens show for `Cc1cccc(OCCCn2c(CO)nc3ccccc32)c1`?
FLuc modulator: 13µM; ELG1 genotoxic: inactive; Rab9 promoter act: inconclusive; p53 reactivation: inactive; NPC1 prom act: inactive

How did CCc1nn(C(C)C(=O)N2CCN(c3cccc(C(F)(F)F)c3)CC2)c(=O)c2cc3occc3n12 (stereo not given) do in these assays?
FLuc modulator: inconclusive; SMN2 splice enh: inactive

How did C(=N\N1CCN(c2ccccn2)CC1)/c1ccccn1 do in these assays?
FLuc modulator: 17µM; ELG1 genotoxic: inconclusive; Rab9 promoter act: inconclusive; p53 reactivation: inactive; NPC1 prom act: inactive

What do the screens show for `COc1ccc(OC)c(NC(=O)CN2C(=O)CCc3cc(S(=O)(=O)N4CCCCC4)ccc32)c1`?
FLuc modulator: inactive

How did O=C(O)COc1ccc(/C=N/NC(=O)/C(=C/C=C/c2ccccc2)NC(=O)c2ccccc2)cc1 do in these assays?
FLuc modulator: 21µM; ELG1 genotoxic: inactive; Rab9 promoter act: inactive; p53 reactivation: inactive; NPC1 prom act: inactive

Results for O=C(CC(Nc1cccc(Cl)c1Cl)C(=O)O)c1ccccc1 (stereo not given) ?
FLuc modulator: inconclusive; ELG1 genotoxic: inconclusive; Rab9 promoter act: inactive; p53 reactivation: inactive; NPC1 prom act: inactive; SMN2 splice enh: inactive

How did CC1CCN(c2ccc(NC(=O)c3cccnc3)cc2)CC1 do in these assays?
FLuc modulator: 12µM; ELG1 genotoxic: inactive; Rab9 promoter act: inconclusive; p53 reactivation: inconclusive; NPC1 prom act: inconclusive; SMN2 splice enh: 28.2µM

What do the screens show for `CCCCCN(C(=O)CCC(=O)OCC(=O)Nc1cccc(CC)c1)c1c(N)n(CCCC)c(=O)[nH]c1=O`?
FLuc modulator: inactive; ELG1 genotoxic: inactive; Rab9 promoter act: inactive; p53 reactivation: inactive; NPC1 prom act: inactive

Results for Cc1ccc(C(=O)Nc2cccc(N3C(=O)C4CCC(C)CC4C3=O)c2)cc1 (stereo not given) ?
FLuc modulator: 7.6µM; ELG1 genotoxic: inactive; Rab9 promoter act: inactive; p53 reactivation: inactive; NPC1 prom act: inactive

What do the screens show for `NC(=O)c1c(NC(=O)c2ccccc2Cl)sc2c1CCC2`?
FLuc modulator: 15µM; ELG1 genotoxic: inconclusive; Rab9 promoter act: inconclusive; NPC1 prom act: inconclusive

Results for Cc1ccc2nc(C)c(C(=O)N/N=C/c3ccco3)cc2c1 ?
FLuc modulator: inconclusive; ELG1 genotoxic: inactive; Rab9 promoter act: inactive; p53 reactivation: inactive; NPC1 prom act: inactive; SMN2 splice enh: inactive

Results for CCCCCn1c(NCc2ccccc2OC)nc2ccccc21 ?
FLuc modulator: inactive; SMN2 splice enh: inactive

How did O=[N+]([O-])c1ccc(/C=C/c2ccncc2)cc1 do in these assays?
FLuc modulator: inconclusive; ELG1 genotoxic: inconclusive; Rab9 promoter act: inconclusive; p53 reactivation: inactive; NPC1 prom act: inconclusive

How did O=C(Nc1ccc2c(c1)ncn2-c1ccccc1)c1ccco1 do in these assays?
FLuc modulator: 8.5µM; ELG1 genotoxic: inconclusive; Rab9 promoter act: inconclusive; p53 reactivation: inconclusive; NPC1 prom act: inconclusive; SMN2 splice enh: 13µM

How did CC(C)(C)c1ccc(CSc2nc3c(c(=O)[nH]2)CCCC3)cc1 do in these assays?
FLuc modulator: inactive

How did O=C(O)c1cccc(-c2ccc3c(c2)OCO3)c1 do in these assays?
FLuc modulator: inconclusive; ELG1 genotoxic: inactive; Rab9 promoter act: inactive; NPC1 prom act: inactive

Results for CCN(CC)S(=O)(=O)c1cc(NC(=O)c2cc([N+](=O)[O-])ccc2N2CCOCC2)ccc1C ?
FLuc modulator: inactive; ELG1 genotoxic: inactive; Rab9 promoter act: inactive; p53 reactivation: inactive; NPC1 prom act: inactive

What do the screens show for `COC(=O)N1[C@H](C)C=C[C@]1(Cc1ccccc1)C(=O)NCc1ccc(N(C)C)cc1`?
SMN2 splice enh: 12.6µM

What do the screens show for `CC(Sc1ncccn1)C(=O)Nc1ccc2c(c1)OCCO2` (stereo not given)?
FLuc modulator: inactive; ELG1 genotoxic: inactive; Rab9 promoter act: inactive; p53 reactivation: inactive; NPC1 prom act: inactive

Screens (PubChem BioAssay)
